GoLoco inh red – qHTS Assay for Inhibitors of RGS12 GoLoco Motif Activity (Red Fluorophore); Gai1:RGS12 GoLoco peptide FP, rhodamine, 10 min; Potency, µM (titrated, usually from 61.6 µM), inactives show at the top dose activity, negative = inhibition, most hits filed as inhibitors; 230,000 compounds, 0.44% hits; active = well fitted inhibition curve with a large enough effect, not every such curve was filed as active; inactive = no such curve, though single readings can be large or run the other way; also: potency is read from the fitted curve at half-maximal effect; % is scaled to controls: 0 for no effect and ±100 for the full control effect; nearly all actives have a fitted effect of over 30% in size
ALDH1A1 inh – qHTS Assay for Inhibitors of Aldehyde Dehydrogenase 1 (ALDH1A1) | Purified ALDH1A1, NADH fluorescence, propionaldehyde substrate | Potency, µM (titrated, usually from 75.3 µM), for inactives: at the highest dose activity, negative = inhibition, most hits filed as inhibitors | 220,000 compounds, 7.3% hits | AID 1030, 2008;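 also: potency is read from the fitted curve at half-maximal effect; plate controls were no enzyme wells and a reference inhibitor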
Target sequence (P00352 whole entry, looked up): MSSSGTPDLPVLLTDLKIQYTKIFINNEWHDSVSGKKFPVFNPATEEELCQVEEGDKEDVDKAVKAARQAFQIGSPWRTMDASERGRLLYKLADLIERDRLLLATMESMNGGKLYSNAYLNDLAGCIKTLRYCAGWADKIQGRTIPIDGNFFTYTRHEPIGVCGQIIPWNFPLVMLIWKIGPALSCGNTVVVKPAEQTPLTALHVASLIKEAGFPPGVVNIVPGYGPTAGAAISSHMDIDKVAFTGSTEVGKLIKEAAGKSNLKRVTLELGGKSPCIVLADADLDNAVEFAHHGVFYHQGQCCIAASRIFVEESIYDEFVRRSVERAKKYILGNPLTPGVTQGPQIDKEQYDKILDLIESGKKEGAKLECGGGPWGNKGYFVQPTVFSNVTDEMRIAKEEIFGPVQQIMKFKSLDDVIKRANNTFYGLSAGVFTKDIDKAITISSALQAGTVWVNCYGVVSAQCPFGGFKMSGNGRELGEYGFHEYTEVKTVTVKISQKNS
PNC inhibitor – High Content Assay for Compounds that inhibit the Assembly of the Perinucleolar Compartment; PC3M PTB-GFP, PNC prevalence imaging, 16 h; hits give low values; activity change (PNC), negative = inhibition, % at 10 µM; 140,000 compounds, 3.1% hits;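 active = readout at or below -70, meaning at least 70% loss of cells showing the perinucleolar compartment, a nuclear body marking cancer cells; inconclusive = readout between -30 and a set limit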;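 also: plate controls were DMSO wells for no effect and camptothecin positive control wells for full effect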
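PC3M cells stably expressing PTB-GFP, 750–1000 cells/well, treated 16 h at 37 °C with compound (23 nl of library stock), in duplicate. After paraformaldehyde fixation and Hoechst stain, imaged at 20x; PNC prevalence scored by image analysis.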
HttQ103 aggreg – qHTS Multiplex Assay to Identify Dual Action Probes in a Cell Model of Huntington: Aggregate Formation (GFP). PC12 HttQ103-GFP aggregates, Acumen cytometry, 40 h. Potency, µM (titrated, usually from 46.1 µM), for inactives: at the top dose activity change, negative = inhibition, hits mostly inhibitors. 220,000 compounds, 1.1% hits. AID 1688, 2009; active = well fitted curve in the direction sought with a large enough effect; inconclusive = small, poorly fitted or top-dose-only effect, or another doubt; inactive = no such curve, though single readings can be large; an effect the other way counts as inactive or inconclusive; also: potency is read from the fitted curve at half-maximal effect; % is scaled to controls: 0 for no effect and ±100 for the full control effect; nearly all actives have a fitted effect of over 60% in size
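Inducible Q103 Huntingtin exon 1–GFP PC12 line, 1500 cells/well in phenol red free DMEM with 5% equine and 5% calf serum. Tebufenozide 100 nM induced expression; compounds titrated; aggregates quantified by cytometry.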
HPGD block – qHTS Assay for Inhibitors of HPGD (15-Hydroxyprostaglandin Dehydrogenase); 150,000 compounds, 4.3% hits; purified HPGD, NADH fluorescence kinetic, PGE2 substrate; Potency, µM, for inactives: at the top dose activity change, negative = inhibition, hits mostly inhibitors; 15-hydroxyprostaglandin dehydrogenase [NAD(+)] (Homo sapiens), P15428; also: potency is read from the fitted curve at half-maximal effect; % is scaled to controls: 0 for no effect and ±100 for the full control effect
Target sequence (P15428 whole entry, looked up): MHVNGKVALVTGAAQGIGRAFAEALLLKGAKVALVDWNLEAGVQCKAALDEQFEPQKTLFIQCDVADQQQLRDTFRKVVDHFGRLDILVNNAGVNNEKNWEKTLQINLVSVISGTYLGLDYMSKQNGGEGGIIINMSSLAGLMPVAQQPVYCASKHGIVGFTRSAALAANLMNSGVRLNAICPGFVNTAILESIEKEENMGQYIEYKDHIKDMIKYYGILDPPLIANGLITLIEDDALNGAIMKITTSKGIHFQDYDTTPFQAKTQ
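NADH formation kinetics: reaction with 30 uM PGE2 and 1 mM NAD+ (final), 20 nM enzyme, Tris-HCl pH 8 with Tween 20, after 15 min compound preincubation at room temperature. Fluorescence change, last versus first of five reads.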
HTT ATP protect – qHTS Multiplex Assay to Identify Dual Action Probes in a Cell Model of Huntington: Cytoprotection (ATP) | Potency, µM (highest dose often 56.4 µM), without a hit: cytoprotection (ATP increase), usual class: activators | AID 1471, 2008 | PC12 HTT-Q103 induced, cytoprotection, ATP luminescence, 40 h | 230,000 compounds, 0.14% hits; active = well fitted curve in the direction sought with a large enough effect; inconclusive = small, poorly fitted or top-dose-only effect, or another doubt; inactive = no such curve, though single readings can be large; an effect the other way counts as inactive or inconclusive; also: potency is read from the fitted curve at half-maximal effect; % of control where 0% means no effect; nearly all actives have a fitted effect of over 45% in size
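Rat PC12, Q103 Htt exon1-GFP fusion, ecdysone promoter; tebufenozide inducer 100 nM final; compound titration; qHTS, 1500 cells/well; ATPlite luminescent read.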
The depositor's hits bear a star; i = inactive; u = inconclusive; x = no result shown; [ ] = another dose, or the depositor's remark. Shown are actives, neighbours in structure and some others; about 11% of the full set was active somewhere. Unless noted, calls follow the shape of the dose curve; as a rule, active = well fitted inhibition curve with a large enough effect (not every such curve was filed as active); inconclusive = small, poorly fitted or top-dose-only effect, or another doubt; inactive = no such curve, though single readings can be large or run the other way.

SMILES	GoLoco inh red	ALDH1A1 inh	PNC inhibitor	HttQ103 aggreg	HPGD block	HTT ATP protect
COc1ccc(S(=O)(=O)n2nc(OC(=O)C3CCCCC3)cc2N)cc1	8%	2µM*	-1	u	-12%	-33%
O=C(N/N=C/c1c[nH]c2ccccc12)C1CC1c1ccccc1 (stereo not given)	x	-11%	u	-11%	x	1%[10 µM]
CC(C)(CNC(=O)c1sc2cc(F)ccc2c1Cl)N1CCOCC1	-6%	-8%	-92*	11%	-19%	1%[10 µM]
COc1ccc(/C=C/C(=O)OCC(=O)Nc2ccc(Cl)c(S(=O)(=O)N(C)C)c2)cc1OC	15%	u	-110*	20%	u	5%[10 µM]
COc1ccc(C(c2nnnn2Cc2ccccc2)N2CCN(c3ccccc3)CC2)cc1 (stereo not given)	7%	-3%	27	-4%	-12%	8%[10 µM]
O=C(O)CC1SC(N/N=C/c2ccc(Br)cc2)NC1=O (stereo not given)	13%	6%	x	-18%	x	28%[10 µM]
O=C1OC(c2ccccc2)=C/C1=C/N1CCOCC1	8%	7.9µM*	-20	-11%	-19%	-15%[10 µM]
CCCCCCC#CC1C=CC(OC(=O)OCC)C(COC(=O)OCC)O1 (stereo not given)	x	4µM*	x	x	x	2µM*
CCOC(=O)N1CCN(c2ccc(C(=O)c3ccccc3)cc2F)CC1	0%	u	7	-21%	28µM*	-22%
O=C(N=C1c2ccccc2CN1c1ccc(F)cc1)c1ccc(Cl)nc1	5%	28µM*	-28	6%	-7%	15%[10 µM]
Cc1nc(SCC(=O)Nc2ccc(N3CCOCC3)cc2)nc(C)c1C	0%	u	-27	-11%	-19%	-29%
COc1ccc(Cl)cc1-n1c(C)cc(C=O)c1C	12%	13µM*	-11	-1%	14µM*	-4%
Cc1ccc(S(=O)(=O)Nc2nc(C)c(C(=O)NNS(=O)(=O)c3ccccc3)s2)cc1	0%	u	x	-2%[9.22 µM]	x	-15%[10 µM]
COc1ccc(NC(=O)N2CC[C@@]3(CCCN(C(=O)c4csnn4)C3)C2)cc1	0%	u	x	x	-1%	-27%
CCOC(=O)CSc1nc2sc3c(c2c(=O)[nH]1)CCCC3	-1%	0%	-2	-23%	16µM*	-4%
COc1cccc(/C=N/NC(=O)CNC(=O)C2COc3ccccc3O2)c1O (stereo not given)	4%	-1%	-6	13µM*	-15%	34%[10 µM]
COc1ccc(NCc2nnc(SCC(=O)Nc3ccc(OC)cc3)n2C)cc1	7%	9%	x	-3%	x	-50%
O=C(NCC1CCCO1)c1ccc(COc2ccc(Br)cc2)cc1 (stereo not given)	3%	u	-19	-7%	7.1µM*	x
COc1ccc(NC(=O)c2cc(C(C)C)on2)c(OC)c1	2%	4µM*	13	13%	u	-4%[10 µM]
O=[N+]([O-])c1ccc(O)c(/C=N/n2c(CO)nc3ccccc32)c1	0%	3.2µM*	x	-13%[9.22 µM]	x	11%[10 µM]
Cc1nc(-c2cccc(Br)c2)ccc1C(=O)O	8%	-3%	x	-12%	x	-47%
C[C@]12C=CC(=O)C=C1CC[C@@H]1[C@H]3C[C@@H](O)[C@](O)(C(=O)CO)[C@]3(C)C[C@H](O)[C@]12F	x	x	x	x	x	-7%[1.9 µM]
COC(=O)c1ccccc1Nc1cc(C)nc2nc(C)nn12	-1%	22%	25	-5%	1µM*	-8%
O=C(CSc1nc(O)cc(=O)n1-c1ccccc1)NC1CCCCC1	305%	25µM*	-1	u	-14%	12%
CNC(=S)N/N=C(\C)c1ccc(N2CCOCC2)cc1	7%	u	-112*	-8%	-18%	-11%[1.9 µM]
SMILES	GoLoco inh red	ALDH1A1 inh	PNC inhibitor	HttQ103 aggreg	HPGD block	HTT ATP protect
CC(C)CCCC(C)NC(C)C (stereo not given)	x	x	x	1%	x	-2%
CC(C)CC(=O)Nc1ccc2c(c1)OCO2	-4%	0%	x	x	x	x
CCOC(=O)N1CCC(N2C(=O)c3ccc(C(=O)NC4CCCCCC4)cc3C2=O)CC1	x	x	x	x	x	-7%
Cc1ccc(OCC(=O)N/N=C\c2cn(Cc3ccccc3)c3ccccc23)cc1C	1%	13µM*	-4	-23%	u	19%[10 µM]
CCOc1ccccc1-c1c2cc(O)c(=O)cc-2oc2cc(O)c(O)cc12	i	20µM*	-83*	-4%	18µM*	8%[10 µM]
CNc1nc(N/N=C/c2cc3c(cc2[N+](=O)[O-])OCO3)nc(Nc2ccccc2)n1	2%	3%	x	-29%	x	-198%
CCOc1ccc(NC(=O)Cn2nnc3c(cnn3-c3ccc(F)cc3)c2=O)cc1	11%	7.9µM*	x	-1%	x	-35%
Cc1ccccc1CSCCNC(=O)CCSc1ccccc1	-2%	7.1µM*	24	7%	10µM*	17%
CN(CCc1ccc(Cl)c(Cl)c1)CCN1CCCC1	1%	10%	x	x	-8%	u
COc1ccc(CCN(Cc2ccccn2)C(=S)Nc2ccccc2C)cc1OC	3%	20µM*	x	0%	x	-6%
S=C(c1ccc(-c2ccccc2Cl)o1)N1CCOCC1	-3%	7.9µM*	u	-4%	8.9µM*	-25%
CC(=O)OC[C@@H]1O[C@@H](O/N=C2/C[C@@H](O)[C@@H](O)[C@@H]3[C@@H]4C(=O)N(C5CCCCC5)C(=O)[C@H]4CC[C@@H]23)[C@H](OC(C)=O)[C@H](OC(C)=O)[C@@H]1OC(C)=O	x	15%[13.5 µM]	x	x	x	-6%[10 µM]
O[C@@H](c1cc([C@@]23C[C@H]4CC[C@@H]2C[C@H](C4)C3)nc2c(Cl)cc(Cl)cc12)[C@@H]1CCCCN1	x	x	x	x	x	2%[10 µM]
CN(C)N1C(N)=C(C#N)C(c2cccs2)C2=C1CC(C)(C)CC2=O (stereo not given)	11%	10µM*	x	15%	x	u
COc1cccc(OCC(=O)Nc2ccccc2NC(C)=O)c1	7%	u	-6	-1%	-5%	16%
COc1ccc(N2CCN(C(=O)CCS(=O)(=O)c3cccc4nsnc34)CC2)cc1	0%	u	-85*	6%	-12%	-2%[10 µM]
CCOc1ccc(C2c3c(oc4cc(C)c(C)cc4c3=O)C(=O)N2CCCN(C)C)cc1OC (stereo not given)	9%	u	u	-10%	-19%	-11%
CC(=O)OC[C@H]1O[C@@H](CCO/N=C2/[C@H]3O[C@@H]3[C@@H](O)[C@H]3[C@H]2CCn2c(=O)n(-c4ccccc4)c(=O)n23)C=C[C@@H]1OC(C)=O	x	-1%[13.5 µM]	x	x	x	0%[10 µM]
Cc1cccc(NS(=O)(=O)c2cc(C(=O)OCC(=O)Nc3cc(C)on3)ccc2C)c1	0%	-3%	u	10%	-3%	8%[10 µM]
CCn1nc(NC(=O)c2cccs2)c2cc3ccccc3nc21	22%	-13%	x	-26%	x	-26%
COc1ccc(S(=O)(=O)N(CCO)c2ccccc2CN(C)C/C=C/c2ccc(Cl)cc2)cc1	1%	0%	x	x	x	-134%

Bioassay records (PubChem BioAssay)
